Where “and” joins values, the source holds several entries; their conditions need not be identical. Equal values may be shown once. Results filed as inconclusive are left out. Unmarked numbers belong to inactive results. Calls of active or inactive are those of the source. Calls follow the shape of the full dose curve.
% is scaled to controls: 0 for no effect and ±100 for the full control effect; potency is read from the fitted curve at half-maximal effect.

The nature of this assay: qHTS assay for small molecule agonists of the p53 signaling pathway (AID 651631). Also: nearly all actives have a fitted effect of over 15% in size. The note with it: HCT-116 p53RE-bla reporter, beta-lactamase FRET ratio, 16 h; series mostly up to 73.3 µM; activation: at the top concentration. The source says:
U.S. Tox21 Program National Center for Advancing Translational Sciences [NCATS] NIH Chemical Genomics Center [NCGC] U.S. Environmental Protection Agency [EPA] National Institutes of Environmental Health Sciences [NIEHS] National Toxicology Program [NTP] U.S. Food and Drug Administration [FDA] Tox21 Assay Overview: p53, a tumor suppressor protein, is activated following cellular insult, including DNA damage and other cellular stresses. The activation of p53 regulates cell fate by inducing DNA repair, cell cycle arrest, apoptosis, or cellular senescence. The activation of p53, therefore, is a good indicator of DNA damage and other cellular stresses. The CellSensor p53RE-bla HCT-116 cell line (Invitrogen) contains a stably integrated beta-lactamase reporter gene under control of the p53 response elements. The activation of the reporter gene under culture conditions can be detected by fluorescence intensity. This cell line was used to screen the Tox21 compound library in a 1536-well plate format and to identify agonists that activate the p53 signaling pathway.
Tox21 Assay Protocol Summary: The p53RE-bla cells were dispensed at 4,000 cells/5 ul/well in 1536-well black wall/clear bottom plates using a Multidrop dispenser. After the assay plates were incubated at a 37 C/5% CO2 incubator for 5 hours, 23 nL of compounds dissolved in DMSO, positive controls or DMSO only was transferred to the assay plate by a pin tool. The plates were incubated at 37 C for 16 hours. After 1 uL of LiveBLAzerTM B/G FRET substrate was added using a Flying Reagent Dispenser, the plates were incubated at room temperature for 2 hours, and fluorescence intensity was measured by an Envision plate reader.
A general note: Quantitative high-throughput screening tests each substance at several concentrations.
Take `CCC1(CC)C(=O)C=CNC1=O`: the “activation” value is -5.26%.

Take `CCOC(=O)NC(C)(C)Cc1ccc(Cl)cc1`: the “activation” value was -2.55%. Still for that read-out and setting: the figure for `CCC(C(N)=O)N1CCCC1=O` (stereo not given) is -4.55%. As for `S=C=S`, the Potency result is “inactive”. For the molecule `O=C(Cl)C(Cl)Cl`, the “activation” value was -2.55%. Same read-out and setting: with `C/C(=N\NC(=O)Nc1cc(F)cc(F)c1)c1ncccc1C(=O)O` the figure was 1.16%; with `CCC(=O)OC1(c2ccccc2)CCN(C)CC1`, -3.23% [at 95.1 µM]. `O=C(Cl)C(Cl)(Cl)Cl`: the “activation” value is -3.37% [at 95.1 µM]. Still for that read-out and setting: with `CCOP(=O)(CN(CCO)CCO)OCC` the figure was -2.1%; with `CCCCCCCC(=O)Cl`, -2.75% [at 95.1 µM].

Consider `CC(C)(C)C(=O)C(Cl)Cl`, for which the “activation” value is 1.92%. Same read-out and setting: with `CCOP(=S)(OCC)Oc1ccc(Cl)cc1Cl` the figure was -1.98%; with `NC(=O)CS(=O)C(c1ccccc1)c1ccccc1` (stereo not given), 2.08%. Same read-out and setting: with `NC1(c2ccccc2)CCCCC1` the figure was 2.86%; with `O=C(CCl)NCO`, 4.16%. Regarding `CC(C)(C)c1cc(O)ccc1O`, the Potency result was “inactive”. With `[O-][Br+2]([O-])O`, the “activation” value was -1.01%. Same read-out and setting: the figure for `COC1=CC(=O)O[C@@H](/C=C/c2ccccc2)C1` is 1.66% [at 95.1 µM]; for `N#CN=C1SCCN1Cc1ccc(Cl)nc1` it is -2.94%. Still for that read-out and setting: the figure for `CON(C)C(=O)Nc1ccc(Br)cc1` is -0.311%; for `CC#Cc1cc(C)nc(Nc2ccccc2)n1` it is 3.25%; for `CCCCS(=O)(=O)Cl` it is -2.34%.

Consider `[P]#[In]`, for which the “activation” value was 0.944%.

On to `CCc1cc(OC)c(C[C@H](C)N)cc1OC`, for which the “activation” value was -2.73% [at 95.1 µM]. In the case of `CC1=C2[C@H]3OC(=O)[C@@H](C)[C@@H]3CC[C@@]2(C)C=CC1=O`, the “activation” value is -5.81%. Regarding `Brc1c(Br)c(Br)c(Br)c(Br)c1Br`, the activation is -6.36% [at 8.3 µM]. Consider `O=S1(=O)OCCO1`, for which the “activation” value was 3.31% [at 95.1 µM]. On the same count and under the same terms, with `Oc1ccc(Cc2ccc(O)cc2)cc1` the figure was -1.38% [at 95.1 µM]; with `ClCCCCl`, -3.73% [at 95.1 µM]. Same read-out and setting: the figure for `ClCC1CO1` (stereo not given) is -1.08%; for `N[C@@H]1C[C@H]1c1ccccc1` it is 3.85%. In the case of `CCCC(C)(COC(N)=O)COC(N)=O`, the Potency result is “inactive”. For the molecule `COc1cccc([C@@]2(O)CCCC[C@@H]2CN(C)C)c1`, the “activation” value is -2.82%.

In the case of `O=C(Cl)c1ccccc1`, the “activation” value is -2.79% [at 95.1 µM]. Still for that read-out and setting: with `CCOC(=O)CC(SP(=S)(OC)OC)C(=O)OCC` (stereo not given) the figure was -2.08%; with `C=C(Cl)CCl`, -2.42%.

Turning to `Oc1ccc2c3c1O[C@H]1[C@@H](O)C=C[C@H]4[C@@H](C2)NCC[C@@]341`, the “activation” value is -3.59% [at 95.1 µM]. As to `C[C@H]1CCCC(=O)CCC/C=C/c2cc(O)cc(O)c2C(=O)O1`, the Potency was 9.33 µM (active) and 22.4 µM (active). Consider `OCC(Cl)CCl` (stereo not given), for which the “activation” value was -1.74%. For `CCCCCCCCBr`, the “activation” value was -2.94%.

The values above are taken from PubChem BioAssay (Tox21).
